Screening results deposited in PubChem BioAssay by several laboratories.
Compounds with a hit are over-represented: about 4.7% of the library has one in this group of screens.
DSG3 Ab inh = blocks pemphigus antibody binding to human desmoglein-3; P32926; DSG3-coupled beads, scFv-anti-DSG3-GFP binding, flow cytometry; stronger effect = lower value; binding (percent of control), % at 10 µM; 310,000 tested, 0.48% active;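 active = binding more than 3 SD below its plate's average and above zero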;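 note: hits lower antibody fragment binding to DSG3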
ADAM17 inh = ADAM17 inhibition, QFRET primary screen; recombinant ADAM17, EDANS/DABCYL FRET peptide cleavage; inhibition, % at 6.95 µM; P78536; 370,000 tested, 0.83% active;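 active = inhibition above the mean of compounds lying between control limits plus 3 SD, set per campaign, cut at about 8.5% in these data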;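 note: 0% = DMSO-only wells as the low control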
rCAG binder = r(CAG) repeat RNA binding; TO-PRO-1 dye displacement fluorescence; inhibition, % at 3 µM; 370,000 tested, 1.3% active; AID 651821;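 active = inhibition above the plate cutoff, the mean of all test compounds on that plate plus 3 SD, cut at about 35% in these data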;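 note: 0% = DMSO alone and 100% = 100 µM mitoxantrone as full dye displacement; higher means more dye released from RNA so lower well fluorescence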
ADAM10 inh = ADAM10 inhibition, QFRET primary screen. O14672. recombinant ADAM10, EDANS/DABCYL FRET peptide cleavage, 3 h. inhibition, % at 7 µM. 370,000 tested, 0.62% active. AID 720582;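 active = inhibition above a per-campaign cutoff equal to the mean of compounds falling between control-based bounds plus 3 SD, cut at about 20% in these data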;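 note: 0% = DMSO wells while the 100% control is not disclosed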
Target sequence (O14672 214-748 limits assumed): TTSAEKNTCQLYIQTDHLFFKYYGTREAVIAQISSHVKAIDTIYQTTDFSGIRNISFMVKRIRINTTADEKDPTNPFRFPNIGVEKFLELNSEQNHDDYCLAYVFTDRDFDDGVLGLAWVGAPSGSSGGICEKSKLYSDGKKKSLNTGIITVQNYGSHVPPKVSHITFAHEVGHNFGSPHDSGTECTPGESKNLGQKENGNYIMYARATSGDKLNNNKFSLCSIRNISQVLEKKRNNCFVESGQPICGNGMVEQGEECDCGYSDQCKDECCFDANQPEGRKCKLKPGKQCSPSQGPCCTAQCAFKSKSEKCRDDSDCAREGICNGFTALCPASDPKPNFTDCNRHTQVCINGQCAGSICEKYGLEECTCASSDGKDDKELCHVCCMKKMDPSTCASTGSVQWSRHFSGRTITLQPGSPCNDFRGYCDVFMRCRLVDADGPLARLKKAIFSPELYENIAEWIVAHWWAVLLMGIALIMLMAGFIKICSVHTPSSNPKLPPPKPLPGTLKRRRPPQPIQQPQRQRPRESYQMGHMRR
MPTP inh = blocks calcium-induced mitochondrial swelling | isolated mouse mitochondria, Ca2+ swelling absorbance, 30 min | inhibition, % at 10 µM | 360,000 tested, 1.4% active | AID 602449;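 active = inhibition of 50% or more, scaled per plate between neutral and stimulator controls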;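 note: 0% = DMSO wells given calcium and 100% = 1 mM EGTA wells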
proKLK7 act = proKLK7 (human) activation, primary screen; purified proKLK7, EDANS-DABCYL substrate fluorescence; 100% is mature enzyme control, 0% vehicle; activation, % at 7 µM; 370,000 tested, 0.9% active; AID 652039;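 active = activation above the mean of all tested compounds plus 3 SD, computed per campaign excluding outliers beyond control limits, cut at about 13% in these data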
rCAG binder conf = r(CAG) RNA repeat binding, confirmation | shares compounds with rCAG binder | 4,300 tested, 70% active | inhibition, % at 3 µM | TO-PRO-1 dye displacement fluorescence | AID 652065;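 active = inhibition above a per-plate cutoff, the mean inhibition of sample wells plus 3 SD, cut at about 35% in these data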;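 note: loss of TO-PRO-1 fluorescence as compound displaces dye from 1x1 AA loop RNA; 0% = DMSO only wells and 100% = 100 µM mitoxantrone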
dCAG dye counter = DNA CAG dye complex inhibition counter-screen; shares compounds with rCAG binder; d(CAG) DNA oligo TO-PRO-1 dye displacement, fluorescence; inhibition, % at 3 µM; 4,300 tested, 94% active;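 active = inhibition above its plate's cutoff, the mean test-well inhibition plus 3 SD, cut at about 4.8% in these data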;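 note: 0% = DNA dye mix with DMSO and 100% = 100 µM mitoxantrone; hits displace the dye from DNA and so lower well fluorescence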
dCAG dye DR = disrupts DNA CAG TO-PRO-1 complex in dose response; shares compounds with rCAG binder; DNA CAG/GTC duplex TO-PRO-1 dye displacement fluorescence; IC50, µM; 250 tested, 20% active; AID 686960; in the data active = IC50 below about 10 µM
Starred values were filed as active, the others as inactive; i = inactive; x = no result given.

SMILES	DSG3 Ab inh	ADAM17 inh	rCAG binder	ADAM10 inh	MPTP inh	proKLK7 act	rCAG binder conf	dCAG dye counter	others
COc1cccc(NC(=O)C(=O)c2cn(CC(=O)N3CCCC3)c3ccccc23)c1	100	1	2	0	0	1	x	x
CCCCCCCCCC(=O)N1c2ccccc2NC(=O)C1CC(=O)Nc1ccc(C(=O)O)cc1 (centres undefined)	98	1	74*	2	4	0	70*	30*
O=C(NCCCc1ccccc1)OC1CC2CC1[C@H]1CCCCN1[C@H]2Cc1ccccc1 (some centres undefined)	x	-3	2	-2	x	0	x	x
COc1ccc(/C=N/Nc2ccccc2C(=O)O)cc1Cn1cc([N+](=O)[O-])cn1	103	-6	50*	-13	1	0	40*	13*
Cc1ccc(N2CC(C(=O)OCC(=O)Nc3ccccc3C)CC2=O)cc1 (centres undefined)	99	1	3	2	0	0	x	x
NC(c1ccccc1)c1csc(NC(=O)Nc2cccc(Cl)c2)n1 (centres undefined)	x	0	48*	-7	3	0	37*	17*
O=S(=O)(Nc1nc2ccccc2nc1NCC1CCCO1)c1cc(Cl)ccc1Cl (centres undefined)	97	-10	71*	-28	32	1	49*	14*
CCOC(=O)c1ccc(Cl)c(NC(=O)c2ccc(-c3ccccc3)cc2)c1	97	-3	-1	-6	1	1	x	x
N#CCc1nc2ccc(S(=O)(=O)N3CCOCC3)cc2s1	101	-8	43*	-15	5	-2	25	15*
COc1ccc(-c2noc(CCC(=O)NCCN3CCN(c4ccccc4F)CC3)n2)cc1	100	-1	-8	-2	0	0	x	x
CSc1nn(CCC#N)c(=O)[nH]c1=O	x	-8	0	3	x	0	x	x
CC(C)(C)c1ccc(-c2c(C(=O)O)c(C(=O)O)c3n2CSC3)cc1	98	-4	49*	-5	2	0	41*	8.4*
COc1ccc(N(CC(=O)Nc2cc(Cl)ccc2OC)S(=O)(=O)c2c(C)[nH]c(=O)[nH]c2=O)cc1	102	2	49*	8	-1	0	39*	13*
CCOc1ccc(NC(=S)NNC(=O)c2cc(Br)ccc2Cl)cc1	99	-3	38*	-10	7	0	30	8.8*
N=c1c(C(=O)NC2CCCCC2)cc2c(=O)n3ccccc3nc2n1CCc1ccccc1	101	-314	5	i	0	-8	x	x
CN(C)c1ccc(C(=O)NCC2CCN(C(=O)C(=O)c3cccs3)CC2)cc1	x	1	5	1	x	1	x	x
O=C(Nc1nc(-c2ccco2)c(-c2ccco2)s1)c1cnccn1	x	-3	44*	-3	x	0	22	13*
O=C(Nc1cc([N+](=O)[O-])ccc1O)c1ccc2c(c1)C(=O)N(Cc1ccco1)C2=O	104	3	83*	10	34	0	64*	25*
Cc1nc(Nc2ccc(Cl)cc2Cl)sc1C(=O)Nc1ccccc1	103	1	3	-2	46	0	x	x
c1coc(-c2ccc3nncn3c2)c1	x	-12	47*	-43	0	-1	46*	18*	dCAG dye DR=i
O=c1c(O)c(-c2ccc(O)c(O)c2)oc2cc(O)cc(O)c12	76	-3	36*	6	5	-3	28	8.1*
O=C1N=c2ccccc2=C1c1sc(Nc2cccc(O)c2)nc1O	113	7	61*	10	2	0	26	15*
O=C(c1[nH]c(C(F)(F)F)nc1-c1ccccc1)N1CCN(c2ccc(C(F)(F)F)cn2)CC1	x	-2	19	-12	0	0	x	x
Cc1[nH]c2ccccc2c1CC(=O)Nc1ccc(Nc2cccnc2)c(-c2cc(F)cc(F)c2)c1	x	-19	12	-67	x	-4	x	x
COc1ccc2ccccc2c1C=Nn1c(-c2cc(-c3ccccc3)n[nH]2)n[nH]c1=S	x	-1	70*	-5	x	3	58*	27*
SMILES	DSG3 Ab inh	ADAM17 inh	rCAG binder	ADAM10 inh	MPTP inh	proKLK7 act	rCAG binder conf	dCAG dye counter	others
O=C1N/C(=N\S(=O)(=O)Cc2ccccc2)S/C1=C/c1cccc([N+](=O)[O-])c1	94	-2	81*	4	41	0	69*	28*
COc1ccc2nc(N3C(=O)C(O)=C(C(=O)c4ccco4)C3c3ccc(C)o3)sc2c1 (centres undefined)	109	-12	54*	-36	0	0	59*	19*
O=C1/C(=C/C=C/c2ccco2)SC(=S)N1NS(=O)(=O)c1ccccc1	51*	-11	89*	-21	0	0	87*	61*
CN(Cc1ccccc1F)C(=O)Cn1c(-c2cncs2)nc2ccccc21	x	-1	3	-4	x	0	x	x
Cc1cc(N/N=C/c2ccc(F)cc2)nc(NCc2ccccc2)n1	112	-1	2	5	13	0	x	x
O=C(O)COc1ccccc1/C=N/NC(=O)Cc1csc(Nc2cccc(C(F)(F)F)c2)n1	111	-4	59*	4	-2	1	55*	17*
CN(C)Cc1cn(CC[C@@H]2CC[C@@H](NC(=O)Nc3ccccc3F)[C@@H](CO)O2)nn1	x	0	1	7	0	0	x	x
Cc1ccc(C(=O)NC2CCCCN(Cc3cccc(Cl)c3)C2=O)c(C)c1 (centres undefined)	x	1	-2	5	x	0	x	x
Cc1cccc(C)c1C(O)c1ncc(-c2cccc(F)c2)[nH]1 (centres undefined)	x	1	5	-5	1	0	x	x
COC(=O)c1cc2c(c3c4cc(OC)ccc4n(S(=O)(=O)c4ccccc4)c13)C(=O)N(C)C2	x	0	12	-3	x	0	x	x
COc1ccc(C2Nc3ccccc3C(=O)N2Cc2ccncc2)cc1COc1ccc(NC(C)=O)cc1 (centres undefined)	x	-365	x	i	x	x	x	x
